BL2 CD40 inh: CD40 pathway inhibition in BL2 cells. BL2 NF-kB luciferase reporter, CD40L-induced, 4 h. inhibition, % at 10 µM. AID 1053188. 83,000 compounds, 0.94% hits;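 active = mean inhibition of at least 50% with a set share of replicates also reaching that level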;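 note: 0% = neutral control wells and 100% = IKK inhibitor VII at 50 µM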
Starred values were filed as active, the others as inactive; + = active, no number; [ ] = another dose, or the depositor's remark. The entries come from a sample that favours hits as a whole.

SMILES | BL2 CD40 inh
CN(C)C(=O)[C@H]1[C@H](CO)[C@H]2Cn3c(ccc(-c4ccncc4)c3=O)[C@@H]1N2CC1CC1 | 3[25 µM]
COc1ccc(C[C@H]2CCn3nncc3COC[C@@H](c3ccccc3)NC2=O)cc1 | 1[25 µM]
C[C@@H]1CN([C@H](C)CO)C(=O)c2cc(NC(=O)Nc3cccc4ccccc34)ccc2O[C@@H](C)CCCCO[C@H]1CN(C)Cc1ccc(C(F)(F)F)cc1 | 49*[25 µM]
COc1ccc(C(=O)N2CCC(N3CCN(c4ccccc4)CC3)CC2)cc1 | 3
O=C(CN1CCCCCC1)N1c2ccccc2C=Cc2ccccc21 | 25
O=C1NNC(=O)C1c1ccccc1 | 7
COc1cccc(C#Cc2ccc([C@H]3[C@H](C#N)N(C(=O)C4CCCC4)[C@H]3CO)cc2)c1 | -35
COc1cccc(CNC(=O)[C@H]2[C@H](CO)[C@H]3Cn4c(ccc(-c5ccncc5)c4=O)[C@@H]2N3C(C)=O)c1 | 4[25 µM]
CC1(C(=O)Nc2ccccc2Br)CCN1C(=O)Cc1ccc(Cl)cc1Cl (stereo unspecified) | 1
C[C@@H]1CCCCO[C@@H](CN(C)CC2CCCCC2)[C@@H](C)CN([C@@H](C)CO)C(=O)c2cc(NC(=O)Nc3ccc(C(F)(F)F)cc3)ccc2O1 | 97*[25 µM]
N#C/C(=C\c1ccc(O)c(O)c1)C(=O)NCCCc1ccccc1 | 1
Cc1ccc(S(=O)(=O)N2C[C@@H]3N[C@H](C2)C3c2ccc(-c3ccncc3)cc2)cc1 (stereo partly specified) | 3
Cc1cccc(-n2nnnc2SCC(=O)NC2CCCC2)c1 | 5
C[C@@H]1CCCCO[C@@H](CN(C)Cc2ccc(C(F)(F)F)cc2)[C@@H](C)CN([C@H](C)CO)C(=O)c2cc(NC(=O)Nc3cccc4ccccc34)ccc2O1 | 16[25 µM]
c1ccc(C(O[C@@H]2CCCN(CCc3ccc4c(c3)OCO4)C2)c2ccccc2)cc1 | -8[25 µM]
C[C@@H](NC(=O)C[C@@H]1C[C@@H]2c3cc(NC(=O)NC4CCCC4)ccc3O[C@@H]2[C@H](CO)O1)c1ccccc1 | -6
C[C@@H]1CN([C@@H](C)CO)C(=O)c2c(c3ccccc3n2C)-c2ccccc2CO[C@@H]1CN(C)C(=O)Nc1ccccc1C(F)(F)F | 55*[25 µM]
CO[C@H]1CN(C)C(=O)c2cc(NC(=O)Nc3cccc(Cl)c3)ccc2OC[C@@H](C)N(C(=O)Nc2c(C)noc2C)C[C@@H]1C | 12[25 µM]
CC(=O)c1ccc(-c2nc3ccccc3n2C)o1 | -65
C[C@@H]1CN([C@@H](C)CO)C(=O)c2ccccc2-c2ccccc2CO[C@@H]1CN(C)Cc1ccc(Oc2ccccc2)cc1 | 62*[25 µM]
CNC[C@@H]1Oc2ccc(N)cc2CC(=O)N(C)C[C@H]1C | 8
CC(C)NC(=O)Nc1ccc2c(c1)CC(=O)N(C)C[C@@H](C)[C@@H](CN(C)C(=O)NC(C)C)O2 | 14
O=S(=O)(c1ccccc1)N1CC[C@@H]2[C@H](CO)Nc3ccc(C#CC4CCCCC4)cc3[C@@H]21 | 9[25 µM]
COc1ccc(S(=O)(=O)Nc2ccc3c(c2)C(=O)N([C@@H](C)CO)C[C@H](C)[C@H](CN(C)Cc2ccncc2)OCCCC[C@H](C)O3)cc1 | 3
O=C1C(Br)=C(c2ccccc2)C(c2ccccc2)=C1c1ccccc1 | 82*
SMILES | BL2 CD40 inh
C[C@@H]1CN([C@H](C)CO)C(=O)c2c(c3ccccc3n2C)-c2ccccc2CO[C@@H]1CN(C)Cc1cccc(C(F)(F)F)c1 | 37[25 µM]
CN(C)S(=O)(=O)c1cccc(-c2cn3ccccc3n2)c1 | -28
C[C@H]1CN(C)C(=O)c2cc(NS(C)(=O)=O)ccc2O[C@H]1CN(C)S(C)(=O)=O | -4
CC(C)C(=O)NC(c1ccc([N+](=O)[O-])cc1)c1c(O)ccc2ccccc12 (stereo unspecified) | 11
Cc1cccc(-c2nc3cc(NC(=O)C4CCCO4)ccc3o2)c1 (stereo unspecified) | 54*
COc1ccc2c3c([nH]c2c1)[C@H](CO)N(Cc1ccc(Cl)cc1)CC31CN(S(C)(=O)=O)C1 | 14[25 µM]
CN(C)C(=O)c1ccc(-c2ccc([C@@H]3[C@@H](C#N)N(C(=O)Cc4ccccn4)[C@H]3CO)cc2)cc1 | -7[25 µM]
C[C@@H]1CN([C@@H](C)CO)C(=O)c2cc(NC(=O)Cc3cn(C)c4ccccc34)ccc2O[C@@H]1CN(C)Cc1ccc2c(c1)OCO2 | 5[25 µM]
C[C@H](CO)N1C[C@H](C)[C@@H](CN(C)C(=O)Nc2ccccc2C(F)(F)F)OCc2ccccc2-c2ccccc2C1=O | -6[25 µM]
Cc1cc(NC(=O)c2ccc3c(c2)OCCO3)no1 | 79*
Cc1nc2sccn2c(=O)c1CCN1CCC(=C(c2ccc(F)cc2)c2ccc(F)cc2)CC1 | 27*
COc1cccc(-c2ccc(C3[C@@H]4CN(S(=O)(=O)c5ccccc5)C[C@H]3N4)cc2)c1 (stereo partly specified) | 24
Cc1cc(C(=O)COC(=O)c2ccccc2O)c(C)n1Cc1cccs1 | 108*
COCC(=O)N1[C@H](C#N)[C@H](c2ccccc2-c2cccc(OC)c2)[C@H]1CO | -12[25 µM]
CCC(=O)c1ccc2c(c1)OCCO2 | 0
CC(=O)NC[C@H]1[C@H](c2ccc(C3=CCCCC3)cc2)[C@H](CO)N1C(=O)NC(C)C | 0
NC1=NC2(CCCCC2)n2c(nc3ccccc32)N1 | -9
O=C(NCC1CC1)[C@H]1[C@H](CO)[C@H]2Cn3c(ccc(-c4ccccc4)c3=O)[C@@H]1N2C(=O)C1CC1 | -9[25 µM]
CCCNC(=O)N1CC2(C1)[C@@H](c1ccccc1)[C@@H](CO)N2C(=O)c1cccnc1 | -7[25 µM]
COc1ccc(OCc2cccc(C(=O)Nc3cc(C)on3)c2)cc1 | 4
CCCNC(=O)N1C[C@@H]2[C@H](c3ccccc31)[C@@H](CO)N2C(=O)Nc1ccccc1F | 0[25 µM]
Cc1ccc(C)c(N(CC(=O)N(C)C)S(C)(=O)=O)c1 | 4
O=C(c1cccc(F)c1)N1CC[C@@H]2[C@@H](CO)Nc3ccc(-c4ccccc4)cc3[C@@H]21 | -1
COc1ccc(C(=O)OCC(=O)Nc2ccc(OC)c(S(=O)(=O)N3CCCCC3)c2)cc1[N+](=O)[O-] | 5
C/C=C/c1ccc([C@@H]2[C@@H](CN(C)C(=O)CC3CC3)N(C(=O)C3CC3)[C@H]2CO)cc1 | 4[25 µM]
SMILES | BL2 CD40 inh
O=C(Nc1ccccc1)c1cccc(N2CCCC2=O)c1 | -43
Cc1cc(C(=O)COc2ncnc3sccc23)c(C)n1C | -76
C[C@@H]1CN(C)C(=O)Cc2ccccc2O[C@H]1CN(C)C(=O)OC(C)(C)C | -4
COCC(=O)N1[C@@H]2CN(C(=O)Nc3ccccc3Cl)c3ccccc3[C@@H]2[C@@H]1CO | -9[25 µM]
CCN1[C@@H]2Cn3c(ccc(-c4ccccc4OC)c3=O)[C@H]1[C@@H](C(=O)NCc1ccccn1)[C@@H]2CO | -4[25 µM]
COc1ccccc1-c1ccc([C@H]2[C@@H](CO)N[C@@H]2CNC(=O)C2CCC2)cc1 | 6
Cc1cc(Br)ccc1SCC(=O)Nc1cccnc1 | 2
c1ccc2c(Nc3nc(-c4ccncc4)nc4ccccc34)cccc2c1 | 18
C[C@@H]1CN([C@H](C)CO)C(=O)c2c(c3ccccc3n2C)-c2ccccc2CO[C@@H]1CN(C)S(=O)(=O)c1cccc(F)c1 | -8
Cc1cnc(NC(=O)c2cc3ccccc3o2)s1 | 56*
Cn1ccc2cc3c(cc21)CCN3C(=O)Nc1cccnc1 | +[25 µM]
CC(=O)N(C)C[C@H]1Oc2ccc(N(C)C)cc2CC(=O)N(C)C[C@H]1C | -1
CC(C)NC(=O)Nc1ccc2c(c1)C(=O)N(C)C[C@H](C)[C@@H](CN(C)C(=O)NC(C)C)O2 | 4
COc1ccc(NC(=O)N2C[C@@H]3N[C@H](C2)[C@@H]3c2ccc(-c3ccc(OC)cc3)cc2)cc1 | 63*
O=C(c1cccnc1)N1C[C@H]2[C@@H](c3ccccc31)[C@H](CO)N2CC1CCCC1 | -22
CC(C)NC(=O)N(C)C[C@H]1OCCCC[C@H](C)Oc2ccc(NC(=O)NC3CCCCC3)cc2C(=O)N([C@@H](C)CO)C[C@H]1C | 1
COCC#Cc1ccc([C@@H]2[C@H](CO)N3C(=O)CN(C(=O)C4CCCCC4)C[C@@H]23)cc1 | -24[25 µM]
CO[C@H](CN(C)S(=O)(=O)c1ccc(Cl)cc1)[C@H](C)CN(Cc1ccccc1Cl)[C@@H](C)CO | 14
OC(c1cc(-c2cccc(Cl)c2)nc2ccccc12)C1CCCCN1 (stereo unspecified) | 65*

Assay outcomes (PubChem)
